This excerpt belongs to a sample that is enriched for hits.
CHX counter: counter-screen hit for Shiga toxin inhibitors, cycloheximide | max response, % | 300,000 compounds, 12% hits | cell reporter, cycloheximide protein synthesis inhibition counterscreen | AID 2314; in the data active = max response mostly above about 13%, no sharp cut-off; inactive = mostly below about 14%; also: read at 38.3 µM for the half of the compounds with a filed dose; 0% is about no effect
LmPK inhibitor: LmPK (Leishmania mexicana) enzyme inhibition. Q27686. purified LmPK, Kinase-Glo ATP luminescence, 1 h. Potency, µM (doses to about 57.5 µM), for inactives: at the top dose activity change, negative = inhibition, actives largely listed as inhibitors. 290,000 compounds, 0.37% hits. AID 1721; also: potency is read from the fitted curve at half-maximal effect; % is scaled to controls: 0 for no effect and ±100 for the full control effect
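Pyruvate kinase activity monitored as ATP production (luciferase luminescence). Conditions: 0.1 nM enzyme, 0.5 mM PEP, 0.1 mM ADP, 1 h, RT; normalized against uninhibited and no-enzyme wells.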
Sm TGR inh: blocks Schistosoma mansoni thioredoxin glutathione reductase; Q962Y6; purified TGR, DTNB reduction, TNB absorbance 405 nm; Potency, µM (highest dose often 114 µM), for inactives: at the top dose activity change, negative = inhibition, usual class: inhibitors; 360,000 compounds, 3% hits; AID 485364; also: potency is read from the fitted curve at half-maximal effect; % is scaled to controls: 0 for no effect and ±100 for the full control effect; nearly all actives have a fitted effect of over 60% in size
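Kinetic colorimetric format: TGR-catalysed, NADPH-driven DTNB reduction monitored via TNB absorbance. Enzyme dispensed at 20 nM; compound exposure 15 min at room temperature before reaction start.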
FBPA Giardia inh: inhibitors of Giardia lamblia fructose-1,6-bisphosphate aldolase. AID 2451. purified Giardia FBPA. Potency, µM (highest dose often 59.6 µM), inactives show at the highest dose activity, negative = inhibition, actives largely listed as inhibitors. 290,000 compounds, 0.71% hits. A8B2U2; also: potency is read from the fitted curve at half-maximal effect; % is scaled to controls: 0 for no effect and ±100 for the full control effect; nearly all actives have a fitted effect of over 55% in size
Target sequence (A8B2U2 whole entry, looked up): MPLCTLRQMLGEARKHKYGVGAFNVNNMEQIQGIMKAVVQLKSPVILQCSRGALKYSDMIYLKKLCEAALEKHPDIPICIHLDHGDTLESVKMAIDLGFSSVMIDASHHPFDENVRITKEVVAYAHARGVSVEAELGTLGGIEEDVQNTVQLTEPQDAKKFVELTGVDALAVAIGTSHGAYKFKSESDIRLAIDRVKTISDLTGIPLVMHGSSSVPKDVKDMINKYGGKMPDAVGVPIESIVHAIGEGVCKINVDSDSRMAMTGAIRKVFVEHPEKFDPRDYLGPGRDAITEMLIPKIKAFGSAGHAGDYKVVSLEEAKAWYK
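40 nM FBPA preincubated 10 min at RT with compound (up to 57.5 uM final), then substrate plus GAPDH/TPI/NAD/arsenate coupling and diaphorase/resazurin added. Fluorescence read after 20 min at RT, 525/598 nm.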
Tb PYK inh: T. brucei pyruvate kinase inhibition; TbPYK enzyme, Kinase-Glo Plus ATP luminescence, 45 min; Potency, µM (top dose mostly 76.8 µM), without a hit: top-dose activity, negative = inhibition, actives largely listed as inhibitors; 410,000 compounds, 0.12% hits; Q57TT1; also: potency is read from the fitted curve at half-maximal effect; % is scaled to controls: 0 for no effect and ±100 for the full control effect; nearly all actives have a fitted effect of over 50% in size
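Luminescence from Kinase-Glo Plus, added after a 45-minute room-temperature reaction, served as the end-point read-out. The enzyme and substrate were preincubated with compound before ADP (130 uM final) initiated turnover. Concentration-effect curves came from normalized qHTS data.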
Shiga inhibitor: inhibitors of Shiga toxin in Vero cells; inhibition, % at 38.7 µM; Vero cells, Shiga toxin protein synthesis inhibition reporter; 290,000 compounds, 9.2% hits; AID 2315; in the data active = inhibition mostly above about 28%, no sharp cut-off; inactive = mostly below about 43%; also: 0% is about no effect
An asterisk follows results filed as active; ? = inconclusive; · = not tested or not shown; + = active, no number; [ ] = another dose, or the depositor's remark. Unless noted, calls follow the shape of the dose curve; as a rule, active = well fitted curve in the direction sought with a large enough effect; inconclusive = small, poorly fitted or top-dose-only effect, or another doubt; inactive = no such curve, though single readings can be large; an effect the other way counts as inactive or inconclusive.

SMILES | CHX counter | LmPK inhibitor | Sm TGR inh | FBPA Giardia inh | Tb PYK inh | Shiga inhibitor
Cc1cc2c3c(c1)C(C)CC(C)(C)N3C(=O)C2=C(C#N)C#N (stereo unspecified) | -3 | -9% | 4µM* | ? | 4% | 7
Cn1c(=O)c2cc(NC(=O)OCCF)ccc2n1Cc1cccc(C(F)(F)F)c1 | · | · | · | · | -4% | ·
O=C(CCC(=O)N1Cc2ccccc2Oc2ncccc21)NCc1cccc(Cl)c1 | · | · | 1% | · | 1% | ·
O=C(OCc1cc(=O)n2c(n1)sc1ccccc12)c1cccc(O)c1 | 23* | -5% | 1% | -1% | -10% | 49*
O=C(Nc1ncc2c(n1)CC(c1ccco1)CC2=O)c1ccco1 (stereo unspecified) | 10 | -1% | 20µM* | -8% | -5% | 38
O=c1oc2ccccc2cc1-c1csc(Nc2nc3ccc(F)cc3s2)n1 | 2 | -2% | -7% | -9% | · | 15
O=C(c1ccccc1)N1CCN(c2nc3ccc([N+](=O)[O-])cc3s2)CC1 | 4 | 6% | · | 3% | -9% | 10
O=C(NCc1ccccc1)[C@@H]1C[C@H]1[C@@H](NP(=O)(c1ccccc1)c1ccccc1)c1ccccc1 | -3 | 0% | -20% | 7% | -12% | -16
N#CCCn1cc(C(=O)Nc2ccc(C(=O)O)cc2)c(-c2cccc(Br)c2)n1 | -4 | 10% | 100µM* | -6% | 1% | ·
Fc1cccc2sc(Nc3nc4cc5c(cc4s3)OCCO5)nc12 | 51* | -4% | -16% | 14% | -2% | 96*
Cc1ccc(-c2nsc3c(N4CCN(C(=O)c5ccco5)CC4)ncnc23)cc1 | 30* | -3% | 0% | -1% | · | 71*
CC1=NN(c2ccc(Cl)c(C(=O)O)c2)C(=O)C1 | -3 | -2% | -2% | 7% | 2% | 1
CCCOC(=O)c1ccc(S(N)(=O)=O)o1 | 1 | -3% | -21% | 4% | -12% | -10
COc1ccc(CNC(=O)C2Cc3c(-c4ccc5c(c4)OCO5)ccnc3O2)cc1OC (stereo unspecified) | · | · | · | · | 0% | ·
O=C(/C=C/c1cccc(F)c1)N1CCN(c2ccccn2)CC1 | 22* | -3% | 6% | -5% | 13% | 43*
CCN1CCN(C2=C(NS(=O)(=O)c3ccccc3)C(=O)c3ccccc3C2=O)CC1 | 12* | 0% | ? | · | -8% | 15
CCCCN(CC)Cc1ccc(CNS(=O)(=O)c2cc3c(cc2Cl)NC(=O)CO3)o1 | · | · | -18% | · | -18%[15.4 µM] | ·
CN(CCC1CCCCO1)C(=O)CCc1nnc(Cc2c[nH]c3ccccc23)o1 (stereo unspecified) | -3 | -7% | 89µM* | · | -9% | 8
O=C(c1ccccc1)N1CC(COc2ccccc2)OC(c2cccnc2)O1 (stereo unspecified) | 16* | 3% | -10% | 0% | 3% | 29
CC(=O)NCCNc1ncnc2ccc(-c3ccc4c(c3)OCO4)cc12 | · | · | · | 1% | · | ·
CCOc1ccc(C(c2c(O)cc(C)n(Cc3ccco3)c2=O)N2CCN(C)CC2)cc1 (stereo unspecified) | · | · | 7.9µM* | · | -11% | ·
S=c1cnc2ccccc2[nH]1 | 30* | 3% | · | -11% | ? | 70
CCOC(=O)c1ccc(NC(=O)CCCn2c(=O)c3cccn3c3cccnc32)cc1 | · | · | 5% | · | -2% | ·
O=C(NC(=S)Nc1ccccc1)c1csnn1 | 22* | -4% | 14µM* | -22% | -3% | 27
Cc1cc(O)c(C(=O)/C=C/c2ccccc2Br)c(=O)o1 | 20* | -1% | -32% | 3% | 4% | ·
SMILES | CHX counter | LmPK inhibitor | Sm TGR inh | FBPA Giardia inh | Tb PYK inh | Shiga inhibitor
CCCCc1ccc(NC(=O)Cn2c(=O)c(N3CCCCC3)c(N)n(C)c2=O)cc1 | · | · | · | · | -18% | ·
C/C=C/c1ccc(OCCn2nnc3ccccc32)c(OC)c1 | 35* | -3% | -10% | -9% | -13% | 25
COc1ccc2sc3ccccc3c(=O)c2c1OC | 34* | -2% | 6% | · | -2% | 71*
Cc1nn(C(=O)c2ccccc2)c(C)c1S(=O)(=O)N1CCOCC1 | · | · | -28% | · | -2% | ·
O=C(CC1CC1)Nc1ccc2c(c1)[C@@H]1C[C@H](CC(=O)NC3CCCC3)O[C@@H](CO)[C@@H]1O2 | · | · | · | · | -2% | ·
O=C(CNC(=O)c1ccc2c(c1)OCO2)NCc1cccs1 | · | · | · | · | -3% | ·
O=C(CCCCCNC(=O)c1ccccc1)N/N=C/c1ccc(O)cc1O | -9 | -1% | 7% | -24% | 4% | -16
Cc1cc(C)n2c(nc3ccccc32)c1C(=O)NN | 45* | -4% | 9% | 1% | 2% | 18*
CN(C)c1cccc(C(=O)Nc2cccc(F)c2)c1 | 41* | -1% | -26% | ? | -1% | 68*
CCOC(=O)N1CCC2(O)CCCCC2C1c1ccc(F)cc1 (stereo unspecified) | -2 | 2% | 7% | 7% | 0% | -3
Cc1ccc(CN2CCN(/N=C/c3cc(Br)ccc3O)CC2)cc1 | -2 | -1% | 9% | 5% | 3% | -12
Cc1cc(Nc2c(C)n(C)n(-c3ccccc3)c2=O)n2c(nc3ccccc32)c1C#N | -2 | 1% | 22µM* | ? | 2% | -10
CCC1Oc2ccccc2N(CC(=O)N2CCOCC2)C1=O (stereo unspecified) | -6 | -1% | 5% | 1% | -3% | -3
NC(=O)c1ncn([C@@H]2O[C@H](CNS(=O)(=O)c3cc4ccccc4s3)[C@@H](O)[C@H]2O)n1 | · | · | · | · | -4% | ·
COc1ccccc1C(=O)n1nc(-c2ccccc2)nc1NCc1ccc(Cl)cc1 | · | · | 0% | · | -4% | ·
O=C(CN1C(=O)CC(c2ccco2)Sc2ccccc21)Nc1ccc(C(F)(F)F)cc1 (stereo unspecified) | · | · | 2% | · | 0% | ·
CN(/N=C/c1ccc(Cl)cc1)c1ncc(Cl)cc1C(F)(F)F | 11* | 0% | -3% | 0% | 2% | 1
CC12COC3(C(=O)Nc4ccc5ccccc5c4)CC1CCC32C (stereo unspecified) | 35* | 3% | 3% | -3% | -8% | 122*
Cc1cccc(N=C2NC(=O)/C(=C/c3cccs3)S2)c1 | 34* | -3% | -5% | 1% | 1% | +
CO[C@]1(NC(=O)Cc2cccs2)C(=O)N2C(C(=O)O)=C(COC(N)=O)CS[C@H]21 | · | · | · | -14%[21.7 µM] | · | ·
O=C(Nc1cc(-c2nc3ccccc3o2)ccc1Cl)c1sc2c([N+](=O)[O-])cccc2c1Cl | · | · | 0% | · | 1% | ·
CC1OC(OCC2OC(Oc3cc(O)c4c(c3)OC(c3ccc(O)cc3)CC4=O)C(O)C(O)C2O)C(O)C(O)C1O (stereo unspecified) | -7 | · | · | 0% | · | 14
CCCn1c(N)c(N(CCOC)C(=O)c2ccc([N+](=O)[O-])cc2Cl)c(=O)[nH]c1=O | 2 | 1% | 13% | -11% | -1% | 15
Cc1cc(CN2CCCC(CNC(=O)c3ccc(F)cc3)C2)cc(C)c1O (stereo unspecified) | 1 | -3% | 35µM* | 0% | 0% | -4
